Screening data: PubChem, National Center for Advancing Translational Sciences (NCATS)
IP6K1 inh: inhibitors of human IP6K1; AID 1645851; 140,000 compounds, 0.81% hits; Q92551; activity change, % (series mostly up to about 58 µM); IP6K1 kinase, ADP-Glo luminescence, 2 h; active compounds read low; in the data active means activity change below about -25%; further: on the % scale 0 is the no-effect control and ±100 the full control effect
Target sequence (Q92551 whole entry, looked up): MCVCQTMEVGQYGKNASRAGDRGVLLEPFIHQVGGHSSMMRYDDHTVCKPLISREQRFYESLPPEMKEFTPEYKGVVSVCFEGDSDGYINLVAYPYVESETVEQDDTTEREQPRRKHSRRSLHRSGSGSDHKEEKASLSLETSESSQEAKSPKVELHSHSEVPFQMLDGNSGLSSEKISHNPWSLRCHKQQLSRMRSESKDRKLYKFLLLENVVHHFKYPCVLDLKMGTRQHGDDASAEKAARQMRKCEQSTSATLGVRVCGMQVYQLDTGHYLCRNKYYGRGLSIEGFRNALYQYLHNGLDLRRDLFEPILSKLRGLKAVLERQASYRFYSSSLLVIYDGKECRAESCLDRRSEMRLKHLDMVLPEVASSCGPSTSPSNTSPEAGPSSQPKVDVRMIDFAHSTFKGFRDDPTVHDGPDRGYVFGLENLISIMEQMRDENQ
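ADP-Glo luminescence measures ADP made by human IP6K1 during a 2 h RT reaction with ATP/IP6 (mix at 1.3 mM/130 uM); top library doses 57.5 and 19.1 uM final.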
SNCA expr inh: SNCA gene expression inhibition | HEK-293 SNCA-luciferase knock-in, luminescence, 24 h | 140,000 compounds, 0.17% hits | Potency, µM (highest dose often 57.2 µM), for inactives: top-dose activity change, negative = inhibition, usual class: inhibitors;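 further: potency means the concentration at half of the fitted maximal effect; plate controls were DMSO cells for no effect and cell-free wells for full effect; nearly all actives have a fitted effect of over 45% in size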
KDM5B inhibitor: blocks human KDM5B histone demethylase activity | 220,000 compounds, 2.6% hits | Potency, µM (top dose mostly 57.7 µM), usual class: inhibitors | KDM5B demethylase, FDH-coupled NADH fluorescence (FDH is formaldehyde dehydrogenase); further: potency means the concentration at half of the fitted maximal effect; 0% is about no effect; nearly all actives have a fitted effect of over 70% in size
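KDM5BΔAP (200 nM final) in 50 mM HEPES pH 7.5, 0.01% Tween-20 was preincubated 10 min at RT with compound over a concentration range. Substrate mix (H3K4me3 12.5 µM, α-KG 25 µM, Fe²⁺, ascorbate, NAD⁺, FDH) was added, and NADH fluorescence change over 30 min gave dose-response curves.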
HEK293 viab: counter-screen for SNCA expression inhibitors: cell viability; Potency, µM (series often up to 57.1 µM), without a hit: at the top dose activity change, negative = cytotoxicity, most hits filed as cytotoxic; 150,000 compounds, 0.12% hits; HEK-293-SNCA-luc viability, GF-AFC fluorescence, 24 h; AID 1671193;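 further: potency means the concentration at half of the fitted maximal effect; 0% = DMSO-treated cells and -100% = medium-only wells without cells; nearly all actives have a fitted effect of over 30% in size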
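Cytotoxicity counterscreen: after 24 h compound treatment of genome-edited SNCA-luciferase HEK-293 cells, live-cell protease substrate GF-AFC read by fluorescence after 30 min; activity scaled between DMSO (0%) and medium-only (-100%), curves Hill-fitted.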
Starred values were filed as active, the others as inactive; i = inactive; ? = inconclusive; / = no result shown; ! = a repeat was not active; [ ] = dose if it differs, or a comment. This is a sample that favours compounds with a hit; in the whole collection about 3% have one here. Unless noted, the call rests on the fitted dose curve; in most records, active means well fitted curve in the direction sought with a large enough effect; inconclusive means small, poorly fitted or top-dose-only effect, or another doubt; inactive means no such curve, though single readings can be large; an effect the other way counts as inactive or inconclusive.

SMILES	IP6K1 inh	SNCA expr inh	KDM5B inhibitor	HEK293 viab
COc1ccc2c(c1)CCN=C2C[C@H]1CN(C(=O)Cc2cccs2)CC[C@H]1CC(=O)O	-4	4%[87.6 µM]	35µM*	3%[87.6 µM]
Cn1nccc1CN1CCC2(CC1)CC(=O)c1ccccc1O2	12	53%[87.6 µM]	28µM*	-18%[87.6 µM]
O=C(NC1CC(c2cc(NCCO)ncn2)C1)c1cc2ccccc2[nH]1 (stereo unspecified)	9	14%	28µM*	5%
CNc1nc2c(s1)C(c1ccc(F)c(F)c1)CC(=O)N2 (stereo unspecified)	-37*	17%	32µM*	10%
CN(C)c1cccc(-c2cnc(Nc3cccc(N[S+](C)(=O)[O-])c3)c3c2CCO3)c1	-9	-21%[87.6 µM]	?	?
CC(C)c1noc(-c2cccn3c(CNC(=O)c4ccco4)nnc23)n1	-2	-17%	22µM*	5%
O=C(NC1CCN(C(=O)c2ccc(-c3cncnc3)cc2)CC1)c1ccc(Cl)cc1	2	-24%	/	7%[12.5 µM]
Cn1c2c(c3cc(F)ccc31)CN(C(=O)Nc1ccc(F)c(Cl)c1)CC2	-8	?	32µM*	?
COc1ccc(C(=O)N2CCCC(N3C(=O)c4c(c(C)nn4-c4ccccc4)C3C)C2)cc1 (stereo unspecified)	8	/	/	/
CCc1noc(-c2ccn3c(CNC(=O)c4cc(F)cc(F)c4)nnc3c2)n1	6	-26%	25µM*	3%
COc1cc(F)cc(-c2cnc3[nH]cc(CC(=O)N4CCOCC4)c3c2)c1	-9	-12%[87.6 µM]	35µM*	?
COc1ccccc1-c1ccc(CN2CCC(NC(=O)c3ccccc3Cl)C2)cc1 (stereo unspecified)	14	/	/	/
O=C(Nc1ccc(Cl)c(Cl)c1)c1cc2n(n1)CC(c1ccc(Cl)cc1)OC2 (stereo unspecified)	2	0%	28µM*	-6%
O=C(NCc1csc(-c2cnccn2)n1)C1CNCCO1 (stereo unspecified)	-4	-8%	?	6%
CC(=O)Nc1ccc(S(=O)(=O)N2C[C@@H]3C[C@H](C2)c2ccc(-c4ccccc4C)c(=O)n2C3)cc1	12	-25%	25µM*	-2%
COc1ccc(CCNC(=O)C2CCCN(Cc3cccc(-c4ccc(F)cc4F)c3)C2)cc1 (stereo unspecified)	-14	?	/	-28%
CCc1noc(-c2cccn3c(CNC(=O)c4ccc(C)c(F)c4)nnc23)n1	4	?	?	-7%
CC1(COc2cccnc2)COc2ccc(C(=O)NCc3cccs3)cc2N1 (stereo unspecified)	1	-1%[87.6 µM]	35µM*	0%[87.6 µM]
COCCCNc1nc2c([S+](=O)([O-])c3cc(OC)ccc3OC)nnn2c2ccccc12	2	-25%	79µM*	1%
Cc1ccc(-c2cccc(COc3cnc4c(ccn4CC(=O)O)c3)c2)cc1	-13	-1%[87.6 µM]	35µM*	2%[87.6 µM]
Clc1cccc(Nc2nc(-c3ccncc3)nc3ccccc23)c1	/	/	i	/
O=C(NCc1ccc(Cl)nc1)c1ccn2nccc2c1	1	22%[87.6 µM]	i	-2%[87.6 µM]
COc1ccc2cc(C3CN(Cc4nc(C(N)=O)no4)CCO3)ccc2c1 (stereo unspecified)	-6	37%	18µM*	-5%
O=C(NCCCO)c1ccc(-c2ncc3cnc(-c4cccc(F)c4)cn23)cc1	-14	14%[87.6 µM]	?	-5%[87.6 µM]
Fc1ccc2nc([C@H]3CCN(Cc4ncc[nH]4)C3)[nH]c2c1	31	-3%[87.6 µM]	28µM*	7%[87.6 µM]
SMILES	IP6K1 inh	SNCA expr inh	KDM5B inhibitor	HEK293 viab
COCCNc1ncc(-c2ccc(OC)c(OC)c2)c2c1OCC2	-2	5%[87.6 µM]	35µM*	3%[87.6 µM]
O=C(NCC(O)CO)c1ccncc1Nc1ccc(I)cc1F (stereo unspecified)	5	/	/	2%
N#C/C(=C/c1ccccc1Cl)c1nc2ccccc2c(=O)[nH]1	5	12%	i	2%
COCc1nc2nc(-c3ccccc3)c(-c3ccc(OC)cc3)cc2n1C	10	9%[87.6 µM]	32µM*	1%[87.6 µM]
O=C(NCCN1CCOCC1)c1ccc2nc(-c3ccccc3)cn2c1	1	-3%	28µM*	8%
O=C(Cc1c[nH]c2ncc(-c3ccc(Oc4ccccc4)cc3)cc12)N1CCOCC1	-7	25µM*	40µM*	?
O=C(NCCc1ccc(F)cc1)C1CCCN(Cc2cccc(-c3ccc(F)cc3F)c2)C1 (stereo unspecified)	-13	-22%	/	-9%
CN(C)c1ccc(C(=O)NC2CCN(c3cc(-c4ccccc4)[nH]n3)C2)cc1 (stereo unspecified)	3	-19%	14µM*	3%
COc1cccc(-c2ccc(C(=O)N3CCC(NC(=O)Nc4ccccc4F)CC3)cc2)c1	7	-26%	/	2%[12.5 µM]
COc1ccc(CNC(=O)C2CCCN(Cc3cccc(-c4ccsc4)c3)C2)cc1 (stereo unspecified)	-8	/	/	/
CC(C)c1nc2c(c(-c3ccc(Cl)cc3)n1)CCN(Cc1cccc3ccccc13)CC2	7	?	56µM*	0%
Cc1nc2c(NC3CCN(C(=O)c4cccn4C)CC3)cccn2n1	12	3%	32µM*	1%
CN(C)C(=O)c1ccc2c(c1)n(Cc1ccc(F)cc1)c(=O)c1ccnn12	0	16%	28µM*	-2%
O=C(Nc1cccc(Cl)c1)C1CCCN(Cc2cccc(-c3cccs3)c2)C1 (stereo unspecified)	19	/	/	/
CC(C)c1nc2c(c(-c3ccc(O)cc3)n1)CN(Cc1ccc(OC(F)(F)F)cc1)CC2	1	-15%	18µM*	7%
Cn1ncc2c(C(=O)NCC(F)F)cc(-c3ccc(C(F)(F)F)cc3)nc21	-5	/	/	/
COc1cccc(Nc2ncc3c(n2)C(C)(C(=O)Nc2ccc(OC)nc2)CC3)c1 (stereo unspecified)	-11	-12%[87.6 µM]	?	-27%[87.6 µM]
Cc1ccc(CCNC(=O)c2cc3c(N4CCCC4)nc(C)cn3n2)cc1	-7	-2%	i	-3%
Cn1ncc2c(C(=O)NC3CCOC3)cc(-c3cccc(C(F)(F)F)c3)nc21 (stereo unspecified)	3	/	/	/
O=C(CCC1CCN(c2cc(NC3CC3)ncn2)CC1)NCc1cc(F)cc(F)c1	12	4.5µM*	i	10%
CSc1ccc(-c2nc(CN3CCN(C(=O)N(C)C)CC3)c(C)o2)cc1	-2	33%	?	-1%
CCOCCCNC(=O)c1c(C)noc1-c1cc(OC)c(OC)c(OC)c1	18	-9%	28µM*	6%
O=C(C1CCCN(c2nc3ncccc3o2)C1)N1CCOCC1 (stereo unspecified)	5	-2%[87.6 µM]	40µM*	-12%[87.6 µM]
Cc1cccc(CNC(=O)c2c(C)noc2-c2ccc3c(c2)OCO3)c1	-1	-2%	32µM*	6%
COc1cccc(C2CNC(=O)c3nc(Cn4nc(C)c(C)c4C)[nH]c3C2)c1 (stereo unspecified)	-2	11%	i	-3%
COc1cccc(C(=O)NCc2nnc3cc(-c4nc(C)no4)ccn23)c1	26	4%	28µM*	-7%
O=C(c1nc(-c2ccc(F)cc2)c2cnccn12)N1CCN(c2ncccn2)CC1	1	1%	25µM*	-5%
